Assay results: PubChem BioAssay (EPA / NIEHS)
Where “and” joins values, the source holds several entries; their conditions need not be identical. Equal values may be shown once. Where a structure was tested more than once in an assay, its records may differ in their call. Calls of active or inactive are those of the source. The calls were made as follows: active = hit-call score of the fitted dose curve at least 0.9, where 1 is the maximum; inactive = score below 0.9.

Assays:
[1] = read-out: Urokinase-type plasminogen activator receptor (uPAR), PLAUR (gene 5329); assay: BSK_4H_uPAR: BioMAP Diversity Plus: 4H Assay for Urokinase-type plasminogen activator receptor (uPAR) Biomarker Activity (AID 2283030); conditions: primary human endothelial cells (HUVEC); actives raise or lower the signal
How it was run: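 Primary human umbilical vein endothelial cells were exposed to chemical for 24 h before cell-surface uPAR was quantified by ELISA. Activity was fitted bidirectionally against the DMSO negative control baseline.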

[2] = read-out: Vascular endothelial growth factor receptor 2 (Homo sapiens) (UniProt P35968); assay: BSK_4H_VEGFRII: BioMAP Diversity Plus: 4H Assay for Vascular endothelial growth factor receptor 2 (VEGFR2) Biomarker Activity (AID 2283031); conditions: primary human endothelial cells (HUVEC); actives raise or lower the signal
How it was run: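 Primary human umbilical vein endothelial cells in the BioMAP 4H system were dosed with test chemical, and 24 h later VEGFRII was measured by ELISA. Activity was fitted bidirectionally against DMSO as negative control and baseline.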

[3] = read-out: Human Leukocyte Antigen - DR isotype (HLADR), HLA-DRA (gene 3122); assay: BSK_BE3C_HLADR: BioMAP Diversity Plus: BE3C Assay for Human Leukocyte Antigen - DR isotype (HLADR) Biomarker Activity (AID 2283032); conditions: primary human bronchial epithelial cells; actives raise or lower the signal
How it was run: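 Human primary bronchial epithelial cells in the BE3C system were exposed to chemicals for 24 h, after which HLA-DR levels were quantified by ELISA. Activity was fitted bidirectionally, gain or loss of signal, against DMSO as negative control and baseline.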

[4] = read-out: Vascular cell adhesion molecule 1 (VCAM1), VCAM1 (gene 7412); assay: BSK_4H_VCAM1: BioMAP Diversity Plus: 4H Assay for Vascular cell adhesion molecule 1 (VCAM1) Biomarker Activity (AID 2283033); conditions: primary human endothelial cells (HUVEC); actives raise or lower the signal
How it was run: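 Primary human umbilical vein endothelial cells were exposed to chemicals for 24 h, after which VCAM-1 was quantified by ELISA. Responses were fitted bidirectionally against DMSO as negative control and activity baseline.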

[5] = read-out: Interferon-gamma inducible Protein 10 (IP10), CXCL10 (gene 3627); assay: BSK_BE3C_IP10: BioMAP Diversity Plus: BE3C Assay for Interferon-gamma inducible Protein 10 (IP10) Biomarker Activity (AID 2283034); conditions: primary human bronchial epithelial cells; actives raise or lower the signal
How it was run: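 Human primary bronchial epithelial cells were exposed to chemicals for 24 hours, after which IP-10 levels were measured by ELISA. Data were fitted bidirectionally against DMSO, which served as the negative control and activity baseline.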

[6] = read-out: Plasminogen activator inhibitor-1 (PAI1), SERPINE1 (gene 5054); assay: BSK_BE3C_PAI1: BioMAP Diversity Plus: BE3C Assay for Plasminogen activator inhibitor-1 (PAI1) Biomarker Activity (AID 2283037); conditions: primary human bronchial epithelial cells; actives raise or lower the signal
How it was run: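 Human primary bronchial epithelial cells were exposed to chemical for 24 h, then PAI-1 was quantified by ELISA. Activity was fitted bidirectionally relative to the DMSO negative control baseline.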

[7] = read-out: urokinase plasminogen activator (uPA), PLAU (gene 5328); assay: BSK_BE3C_uPA: BioMAP Diversity Plus: BE3C Assay for urokinase plasminogen activator (uPA) Biomarker Activity (AID 2283038); conditions: primary human bronchial epithelial cells; actives raise or lower the signal;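 also: uPA protein level quantified by ELISA in cell cultures; uPA read one day after compound addition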
How it was run: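 Human primary bronchial epithelial cells were exposed to chemical for 24 h, then uPA levels were measured by ELISA. Responses were fitted bidirectionally against DMSO as negative control and baseline. Parallel SRB staining of total protein gauged overt cytotoxicity.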

[8] = read-out: Urokinase-type plasminogen activator receptor (uPAR), PLAUR (gene 5329); assay: BSK_BE3C_uPAR: BioMAP Diversity Plus: BE3C Assay for Urokinase-type plasminogen activator receptor (uPAR) Biomarker Activity (AID 2283039); conditions: primary human bronchial epithelial cells; actives raise or lower the signal
How it was run: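 Primary human bronchial epithelial cells were dosed with chemical and harvested 24 h later; uPAR was quantified by ELISA. Activity was fitted bidirectionally against DMSO as negative control and baseline.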

[9] = read-out: Interleukin-6 (IL6), IL6 (gene 3569); assay: BSK_CASM3C_IL6: BioMAP Diversity Plus: CASM3C Assay for Interleukin-6 (IL6) Biomarker Activity for (AID 2283040); conditions: primary human coronary artery smooth muscle cells; actives raise or lower the signal
[10] = read-out: Tissue plasminogen activator (tPA), PLAT (gene 5327); assay: BSK_BE3C_tPA: BioMAP Diversity Plus: BE3C Assay for Tissue plasminogen activator (tPA) Biomarker Activity (AID 2283041); conditions: primary human bronchial epithelial cells; actives raise or lower the signal
How it was run: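 Human primary bronchial epithelial cells were dosed with chemical and tPA biomarker levels measured by ELISA 24 hours later. Activity was fitted bidirectionally against DMSO as negative control and baseline.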

[11] = read-out: Interleukin-8 (IL8), CXCL8 (gene 3576); assay: BSK_CASM3C_IL8: BioMAP Diversity Plus: CASM3C Assay for Interleukin-8 (IL8) Biomarker Activity (AID 2283042); conditions: primary human coronary artery smooth muscle cells; actives raise or lower the signal;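 also: IL-8 protein level quantified by ELISA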
[12] = read-out: Human Leukocyte Antigen - DR isotype (HLADR), HLA-DRA (gene 3122); assay: BSK_CASM3C_HLADR: BioMAP Diversity Plus: CASM3C Assay for Human Leukocyte Antigen - DR isotype (HLADR) Biomarker Activity (AID 2283043); conditions: primary human coronary artery smooth muscle cells; actives raise or lower the signal;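 also: cell-surface HLA-DR protein level quantified by ELISA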
[13] = read-out: Macrophage colony-stimulating factor (MCSF), CSF1 (gene 1435); assay: BSK_CASM3C_MCSF: BioMAP Diversity Plus: CASM3C Assay for Macrophage colony-stimulating factor (MCSF) Biomarker Activity (AID 2283044); conditions: primary human coronary artery smooth muscle cells; actives raise or lower the signal;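 also: M-CSF protein amount quantified by ELISA after 24 h exposure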
[14] = read-out: Low-density lipoprotein receptor (LDLR), LDLR (gene 3949); assay: BSK_CASM3C_LDLR: BioMAP Diversity Plus: CASM3C Assay for Low-density lipoprotein receptor (LDLR) Biomarker Activity (AID 2283045); conditions: primary human coronary artery smooth muscle cells; actives raise or lower the signal;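 also: LDLR protein level on the cell surface quantified by ELISA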
[15] = read-out: Monocyte Chemoattractant Protein-1 (MCP1), CCL2 (gene 6347); assay: BSK_CASM3C_MCP1: BioMAP Diversity Plus: CASM3C Assay for Monocyte Chemoattractant Protein-1 (MCP1) Biomarker Activity (AID 2283046); conditions: primary human coronary artery smooth muscle cells; actives raise or lower the signal;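 also: MCP-1 level quantified by ELISA 24 h after dosing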
[16] = BSK_CASM3C_Proliferation: Cell Proliferation Assessment in the BioMAP Diversity Plus: CASM3C Assay (AID 2283047); conditions: primary human coronary artery smooth muscle cells;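 also: sulforhodamine B total protein stain as relative cell number at 560 nm; sub-confluent cells exposed 48 h before staining; fitted both ways against DMSO so gain or loss of cell number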
[17] = read-out: Monokine induced gamma interferon (MIG), CXCL9 (gene 4283); assay: BSK_CASM3C_MIG: BioMAP Diversity Plus: CASM3C Assay for Monokine induced gamma interferon (MIG) Biomarker Activity (AID 2283048); conditions: primary human coronary artery smooth muscle cells; actives raise or lower the signal
[18] = read-out: serum amyloid A (SAA), SAA1 (gene 6288); assay: BSK_CASM3C_SAA: BioMAP Diversity Plus: CASM3C Assay for serum amyloid A (SAA) Biomarker Activity (AID 2283049); conditions: primary human coronary artery smooth muscle cells; actives raise or lower the signal;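 also: SAA protein level quantified by ELISA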
[19] = read-out: Monokine induced gamma interferon (MIG), CXCL9 (gene 4283); assay: BSK_BE3C_MIG: BioMAP Diversity Plus: BE3C Assay for Monokine induced gamma interferon (MIG) Biomarker Activity (AID 2283035); conditions: primary human bronchial epithelial cells; actives raise or lower the signal
How it was run: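 ELISA read-out of MIG in human lung bronchial epithelial primary cultures, 24 h post-dosing. Bidirectional curve fit vs DMSO baseline.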

[20] = read-out: Transforming growth factor beta 1 (TGFb1), TGFB1 (gene 7040); assay: BSK_BE3C_TGFb1: BioMAP Diversity Plus: BE3C Assay for Transforming growth factor beta 1 (TGFb1) Biomarker Activity (AID 2283036); conditions: primary human bronchial epithelial cells; actives raise or lower the signal
How it was run: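 Human primary bronchial epithelial cells (BE3C system) were dosed with chemical and TGF-b1 levels measured by ELISA at 24 h. Activity was fitted bidirectionally relative to DMSO negative control as baseline.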

Measured: AC50

N=C(N)C(F)(F)C(F)(F)C(F)(F)C(F)(F)C(F)(F)C(F)(F)C(F)(F)F
inactive: [1] | [2] | [3] | [5] | [6] | [7] | [8] | [9] | [10] | [11] | [12] | [13] | [14] | [15] | [16] | [17] | [18]
active: [3] 43.1 µM | [4] 21.1 µM and 44.1 µM | [5] 48.6 µM | [12] 30 µM | [14] 27.1 µM | [16] 46.1 µM

C#C[C@]1(O)CC[C@H]2[C@@H]3CCc4cc(OC)ccc4[C@H]3CC[C@@]21C
active: [3] 6.9 µM | [16] 0.253 µM
inactive: all other assays above

CCCCC(CC)COP(=O)(O)OCC(CC)CCCC (configuration not stated)
active: [3] 29.3 µM and 31.6 µM | [5] 32 µM and 31.2 µM | [19] 32.8 µM and 29.5 µM | [6] 16.2 µM and 20 µM | [8] 5.24 µM | [10] 25.9 µM and 14.4 µM
inactive: [1] | [2] | [4] | [7] | [8] | [9] | [11] | [12] | [13] | [14] | [15] | [16] | [17] | [18]

Nc1ccc([N+](=O)[O-])cc1O
active: [8] 20 µM
inactive: all other assays above

FC(F)(F)C(F)(F)C(F)(F)C(F)(F)C(F)(F)C(F)(F)C(F)(F)I
not listed: [20]
inactive: all other assays above
